# In ChEMBL document CHEMBL3988442, “University of Dundee, Small-Polar-MMV Screening Library” (2021):
# The campaign covered roughly 48,000 compounds. About 13,000 (27%) showed an effect of 50% or more. The list shows a part of the results.
# Test system: Wolbachia pipientis
# Assay: Anti-Wolbachia Cell-Based Screen
# Assay type: functional
# Set-up: scale not given: in the data most compounds retested in dose-response had high values
# Conditions: 5 µM
row,SMILES,Percent Effect
1,CC(C)n1ccnc1C1CCN(C(=O)c2ccc(SCCO)cc2)CC1,-4.655%
2,Cc1ccc(C(=O)Nc2cccc3c2C(=O)NC3)c(C)n1,-2.739%
3,CS(=O)(=O)c1ccc(CNCC2CCN(CCO)CC2)cc1,-3.753%
4,CCS(=O)(=O)N1CCC(c2nnc(C3CC3)o2)CC1,-10.63%
5,CCc1nnc(CN(C)Cc2nc(-c3ccccc3Cl)oc2C)o1,-2.214%
6,Cc1noc(C)c1CN(C)C(=O)C1CCCCN1S(C)(=O)=O (centres undefined),-0.5133%
7,CCCn1nc2c(cc1=O)CN(Cc1nnc(C3CC3)o1)CC2,20.46%
8,O=C(NCc1ccc(-n2cncn2)nc1)c1cnccn1,91.78%
9,O=C(O)Cn1ccc(=O)c2cc(Cl)ccc21,96.7%
10,Cl.Cn1ccnc1N1CCN(C(=O)Cc2ccc(Cl)cc2)CC1,89.82%
11,COc1ccccc1NCC(=O)NCc1cc[nH]n1,15.35%
12,Cc1cnc(CN2CCN(c3ccnc(-c4ccccc4)n3)CC2)cn1,144.2%
13,CCN(Cc1ccc(C)o1)C(=O)C(C)n1ccnc1C(C)C (centres undefined),103.3%
14,Cn1c(CN2CCN(CC3CC3)CC2)nnc1C1CCC1,-1.801%
15,CN(C)CCOCc1nnc2n1CCN(Cc1ccoc1)CC2.O=C(O)C(F)(F)F.O=C(O)C(F)(F)F,88.27%
16,CC(C)N1CCCC(C(=O)N2CCN(c3cnn(C)c(=O)c3)CC2)C1 (centres undefined),-17.55%
17,CC(=O)c1cccc(OCCCC(=O)N(C)Cc2cnc(C)s2)c1,-4.275%
18,Fc1cccc(N2CCCC3(C2)CN(c2ncccn2)CCO3)c1.O=C(O)C(F)(F)F.O=C(O)C(F)(F)F (centres undefined),-1.466%
19,COc1cccc(-n2ccc3nc(N4CCCC4)ncc3c2=O)c1,-5.391%
20,CO[C@@H]1CC[C@@H](NS(=O)(=O)c2cn(C)nc2C)[C@H]1O,86.74%
21,O=C(c1ccc(-n2cnnc2)cc1)N1CCC(Nc2cccnn2)CC1,87.89%
22,Fc1ccccc1Cc1noc(CN2CCC(N3CCSCC3)CC2)n1,5.463%

row,SMILES,Percent Effect
1,Nc1no[n+]([O-])c1C(=O)NCc1cccnc1,115%
2,COc1cccc(-n2nnc(C(=O)N3CCNC(=O)C3)c2C)c1,2.603%
3,CN(Cc1ccc(Br)s1)Cn1nc(-c2ccccc2)oc1=O,38.33%
4,O=C(NC1CCC1)[C@@H]1CCO[C@@H]2CCN(C3CCCC3)C[C@@H]21.O=C(O)C(F)(F)F,-2.811%
5,COCc1nc2nc(O)c3c(n2n1)NC(=O)CC3c1ccc(SC)cc1 (centres undefined),-7.854%
6,CC(CNCC1(S(C)(=O)=O)CCOCC1)c1ccc(F)cc1 (centres undefined),6.37%
7,COCc1cc(NCc2cc(F)ccc2F)n2nccc2n1,7.154%
8,Cn1cccc1C(=O)N1CCN(Cc2ccncc2)c2ncccc2C1.O=C(O)C(F)(F)F.O=C(O)C(F)(F)F,-28.33%
9,CCN(Cc1noc(C)n1)C(=O)CCn1c(C)cc2ccccc21,-6.675%
10,Cc1nc(COc2nc(C(C)C)no2)cs1,5.061%
11,CC(C)NC(=O)N1CCN(S(=O)(=O)C2CC2)CC2(CNC(=O)C2)C1 (centres undefined),10.45%
12,O=C(COc1ccc2c(c1)CCC2)NS(=O)(=O)c1cncc(Br)c1,-16.45%
13,Cn1cc(CN2CCC3(CC2)CC(c2ccncc2)C(=O)N3)cn1.O=C(O)C(F)(F)F.O=C(O)C(F)(F)F (centres undefined),4.796%
14,COc1ccccc1N1CCN(C(=O)Cn2nc(C)cc2C)CC1(C)C,-9.26%
15,CCc1nnc2n1CCN(Cc1csc(NC(C)=O)n1)C2,125.2%
16,O=C(NC1CCc2c(ccc(=O)n2CC2CC2)C1)c1cscn1 (centres undefined),-44.11%
17,O=C(NCCO)Nc1cnc2cc(Cl)ccc2c1O,99.99%
18,O=C(C1CCCCO1)N1CCc2ncnc(NCc3ccon3)c2CC1 (centres undefined),-8.792%
19,CCCSc1ncc(CN2CCN(C)C(=O)C2C)cn1 (centres undefined),3.746%
20,CN(C)CC1CSCCCN1C(=O)c1ccc(=O)[nH]c1 (centres undefined),13.95%
21,Cc1noc(C)c1-c1nc(C2CCCN(CCC(N)=O)C2)ccc1CO (centres undefined),98.23%
22,CC(=O)NCCc1nc(C(C)C)nn1-c1ccncc1C,-7.062%

row,SMILES,Percent Effect
1,CN(C)C(=O)C1CCC2(CCN(C(=O)Nc3ccc(F)cc3)CC2)O1 (centres undefined),104.3%
2,Cc1csc(CN2C[C@@H]3COC[C@]3(C(=O)NCc3ccco3)C2)n1,-36.74%
3,COC[C@]12COC[C@H]1CN(S(=O)(=O)c1cccnc1)C2,6.326%
4,CCCc1nc(C)cc(N2CCNC(C(=O)NC3CC3)C2)n1 (centres undefined),-8.099%
5,COc1ccc(C(=O)NC2CC2)c(OC2CCN(C(C)CO)CC2)c1 (centres undefined),-4.273%
6,Cc1cc(=O)[nH]c(-n2nc(C)c(CCC(=O)NCc3ccco3)c2C)n1,133%
7,Cc1cc(-c2nc(-c3ccccn3)nn2C2CCN(C)CC2)nc(C)n1,-5.062%
8,CCC(C)C(=O)NCc1ccn(-c2ccc(F)cc2)n1 (centres undefined),-3.834%
9,Cn1c(CO)cnc1SC(C(N)=O)c1ccccc1 (centres undefined),-6.292%
10,Cc1cc(C(=O)N[C@H]2CC[C@@]3(CCC(=O)N3C)CC2)no1,-27.57%
11,O=C(O)C(F)(F)F.O=C(O)C(F)(F)F.O=C(O)C(F)(F)F.c1cc(CN2CCOCC3(CCN(CC4CCOCC4)CC3)C2)ccn1,-16.5%
12,CC(C)c1nccn1C1CCCN(C(=O)c2cn3cccnc3n2)C1 (centres undefined),106.5%
13,CN(C)C(=O)N1CCN(C)c2ncccc2C1,5.475%
14,Cn1nccc1CCC(=O)N1CCCC(Cc2cccnc2)C1 (centres undefined),92.49%
15,Cc1cc(CSCc2cc(C)on2)on1,-0.9382%
16,Cc1nc2ncccn2c1C(=O)N1CCc2[nH]cnc2C1,16.62%
17,CC(=O)N1CCN([C@@H]2CN(C(=O)c3ccccc3C)C[C@H]2O)CC1,166%
18,Cc1ccc(C(=O)NCCNC(=O)c2cncnc2C)cc1F,-5.207%
19,CCN(Cc1cccc2c1OCO2)C(=O)NCCOC,78.96%
20,CC(C)c1nc(CCN(C)c2nccc(N3CCCC(O)C3)n2)no1 (centres undefined),96.48%
21,CCC(CNC(=O)c1cc(OC)ccc1Br)N1CCc2ccccc2C1 (centres undefined),-23.56%
22,CC1CCN(S(=O)(=O)N2CCc3c(c(C(=O)O)nn3CC3CC3)C2)CC1,-12.69%

row,SMILES,Percent Effect
1,CCN(C(=O)c1cccc2c1OCO2)c1ccccc1,-1.465%
2,CCN(CC)CCCNCC1CCOC(C)(C)C1 (centres undefined),90.59%
3,CC(Cc1ccco1)NS(=O)(=O)N1CCCCCC1 (centres undefined),-8.82%
4,Cc1cnc(NC(=O)c2cccc(CN(C)Cc3snnc3C)c2)s1,-4.019%
5,Cc1nc(C)n(CC2CN(Cc3ccncc3)Cc3nccn3C2)n1.O=C(O)C(F)(F)F.O=C(O)C(F)(F)F (centres undefined),-4.303%
6,CCN1CCN(C(=O)c2nc(C)n(-c3ccccc3Cl)n2)CC1,7.919%
7,Cc1noc(C)c1CNC(=O)N1CCC(CN2CCC(C)CC2)CC1,0.5097%
8,CN(C)C(=O)CO[C@@H]1CN(Cc2ccccc2F)[C@@H]2CCCO[C@@H]21.O=C(O)C(F)(F)F,-3.753%
9,Cc1cc(C(C)(O)CNC(=O)OC(C)(C)C)c(C)o1 (centres undefined),0.294%
10,COc1ccc2c(ccn2CC(=O)Nc2n[nH]c(C(C)C)n2)c1,99.9%
11,O=C1CC2(CCN(C(=O)c3ccccc3)C2)Nc2ccccc2N1 (centres undefined),106.1%
12,CCOc1ccc2ccccc2c1CNCC1CCS(=O)(=O)C1.Cl (centres undefined),-1.499%
13,O=C(O)C(F)(F)F.O=C1CCCN1Cc1nnn2c1CN(c1cccnc1)CCC2,87.49%
14,Cc1noc(C)c1CN1C[C@@H](C(=O)O)[C@H](c2ccccn2)C1,-12.63%
15,O=C1CN(C(=O)c2nnn(-c3ccc(C(F)(F)F)cc3)n2)CCN1,7.084%
16,O=C(O)C(c1ccc2c(c1)OCO2)N1CCCC1 (centres undefined),-31.26%
17,C=C(C)COc1ccccc1NC(=O)N1CCOCC1CO (centres undefined),6.942%
18,COc1cccc2c1CCCCN2C(=O)c1oc(C)nc1C,-10.05%
19,CN(C)S(=O)(=O)c1ccc(-c2nc(C#N)c(NC3CC3)o2)o1,107.9%
20,COCCN1CCCC1c1nccnc1Nc1ncc(C)s1 (centres undefined),100%
21,O=C(C1CCOCC1)N1CCOCC(Cc2ncccn2)C1 (centres undefined),97.13%
22,O=C(O)C(F)(F)F.c1cnn(Cc2nnc3n2CCCN(CC2CCOCC2)C3)c1,-9.289%

row,SMILES,Percent Effect
1,COCCN1CCO[C@@H]2CN(C(=O)c3ccc4[nH]ccc4c3)CC[C@@H]2C1,-49.46%
2,Cc1cc(C)n(-c2ccc(N3CCC4(CC3)OCCO4)nc2)n1,6.34%
3,CC1N(CC2CC2)C(=O)COC12CCN(C(=O)c1cnccn1)CC2 (centres undefined),-1.759%
4,NC(=O)CN1C(=O)CO[C@H]2CN(Cc3ccc(Cl)cc3)C[C@H]21,-3.813%
5,Cl.c1cnc(N2CCCC(NCc3ccc(-n4ccnc4)cc3)C2)nc1 (centres undefined),24.04%
6,O=C(c1ccc(=O)[nH]c1)N1CCCC2(C=Cc3ccccc3O2)CC1 (centres undefined),-7.084%
7,Cn1cc(NC(=O)Nc2ccccn2)cc(Cl)c1=O,10.33%
8,Cc1ocnc1C(=O)N1CC[C@@H](O)[C@@H](O)[C@H](N2CCC(F)(F)CC2)C1,120%
9,Cc1cc(NC(=O)CNc2cccc(C(=O)N3CCCC(O)C3)c2)no1 (centres undefined),-4.959%
10,Cc1noc(C)c1CN1CCCC(CN(C(=O)OC(C)(C)C)C(C)C)C1 (centres undefined),-2.017%
11,Cc1ccccc1C(=O)Nc1ccc([C@H]2OCC(=O)N(C)[C@@H]2CO)cc1,-10.53%
12,CN(C(=O)CN1CCCC1c1cnn(C)c1)C(C)(C)C#N (centres undefined),6.976%
13,CCN1CCN(C[C@@H]2CN(c3ncccc3C(F)(F)F)C[C@@H]2CO)CC1,-2.806%
14,CC(C)NC(=O)N1CCN2C(=O)N(Cc3ccc(F)cc3)C[C@H]2C1,1.439%
15,O=C(Nc1ccccc1)c1ccc(NCc2nccs2)nn1,3.378%
16,CC(C)c1nc(S(=O)(=O)Nc2ccnn2C2CCCC2)c[nH]1,-16.48%
17,COc1cccc([C@@H]2CN(C3CSCCSC3)C[C@H]2C(=O)O)c1,-1.681%
18,O=C(CCOCC(F)(F)F)N1CCCC1c1noc(C2CC2)n1 (centres undefined),110.3%
19,O=C(Cc1cccnc1)N1CCC(c2nnc(-c3ccccn3)o2)CC1,116.7%
20,CCc1ccc(O)c(C(=O)NC2CCN(Cc3ccncc3)CC2)c1,19.96%
21,CCc1n[nH]c(C2CN(Cc3csc(C4CCCC4)n3)CCO2)n1 (centres undefined),5.778%
